Out of some 39,000 compounds screened, about 1,500 (3.8%) were called active. The sample as a whole holds a higher share of actives than the screen did.

This assay concerns HSkMC (human skeletal muscle cells). Kind of assay: cytotoxicity call (relative viability < 0.9). The settings on record: 10 µM.
As for `C[C@H]1CN([C@@H](C)CO)C(=O)Cc2cc(NS(C)(=O)=O)ccc2O[C@@H]1CN(C)Cc1ccc2c(c1)OCO2`, the cytotoxicity call was “inactive”. As to `Cn1cnc(S(=O)(=O)N2C[C@H](O)COC[C@@H]3O[C@H](CC(=O)NCc4cc(F)cc(F)c4)CC[C@H]32)c1`, the cytotoxicity call is “inactive”. Take `CC(=O)O[C@H]1C[C@@]2(C)[C@H]3CC=C4[C@@H](C[C@@H](O[C@H]5O[C@@H](CO)[C@@H](O)[C@@H](O)[C@@H]5O)[C@@H](O)C4(C)C)[C@@]3(C)CC[C@@]2(C)[C@@H]1C(C)(O)C(=O)CCC(C)(C)O` (some centres undefined): the cytotoxicity call is “inactive”. Regarding `O=C(C[C@H]1CC[C@@H]2[C@H](COC[C@H](O)CN2C(=O)c2ccccc2)O1)NCCCN1CCOCC1`, the cytotoxicity call is “inactive”. With `C[C@H]1CN([C@@H](C)CO)C(=O)Cc2cc(NC(=O)Nc3ccc4c(c3)OCO4)ccc2O[C@@H]1CN(C)Cc1ccc(-c2ccccc2)cc1`, the cytotoxicity call was “inactive”. As to `CCCC[C@@H](C)/C=C(C)/C=C(\C)C(=O)NC1=C[C@@](O)(/C=C/C=C/C=C/C(=O)NC2C(=O)CCC2=O)[C@@H]2O[C@@H]2C1=O`, the cytotoxicity call is “active”. For the compound `C[C@H](CO)N1C[C@H](C)[C@H](CN(C)Cc2ccc(Cl)c(Cl)c2)Oc2ccc(NC(=O)Nc3ccc4c(c3)OCO4)cc2C1=O`, the cytotoxicity call is “inactive”. For the compound `O=C(Nc1ccc(C(F)(F)F)cc1)Nc1ccc2c(c1)[C@H]1C[C@@H](CC(=O)N3CCc4ccccc4C3)O[C@H](CO)[C@H]1O2`, the cytotoxicity call was “inactive”. Consider `C[C@@H]1CN([C@H](C)CO)C(=O)c2c(c3ccccc3n2C)-c2ccccc2CO[C@H]1CN(C)S(=O)(=O)c1ccc(C(F)(F)F)cc1`, for which the cytotoxicity call is “active”.

Take `C[C@H](CO)N1C[C@H](C)[C@H](CN(C)Cc2ccc(-c3ccccc3)cc2)Oc2ccc(NC(=O)Cc3cn(C)c4ccccc34)cc2C1=O`: the cytotoxicity call was “active”. As for `C[C@@H]1CCCCO[C@@H](CN(C)C(=O)Nc2ccccc2)[C@H](C)CN([C@@H](C)CO)C(=O)c2cc(NC(=O)Nc3cccc4ccccc34)ccc2O1`, the cytotoxicity call is “inactive”. As for `C[C@H](CO)N1C[C@H](C)[C@H](CN(C)C(=O)Nc2ccc3c(c2)OCO3)Oc2ccc(NC(=O)Nc3ccc(C(F)(F)F)cc3)cc2C1=O`, the cytotoxicity call was “inactive”. `C[C@@H]1CN([C@H](C)CO)S(=O)(=O)c2ccc(-c3ccncc3)cc2O[C@@H]1CN(C)S(=O)(=O)c1ccccc1F`: the cytotoxicity call is “inactive”. Take `C[C@@H]1CN([C@H](C)CO)C(=O)c2cccc(NC(=O)Nc3ccc(C(F)(F)F)cc3)c2O[C@@H]1CN(C)C(=O)Nc1ccc(F)cc1`: the cytotoxicity call is “inactive”. As to `C[C@@H]1CN([C@H](C)CO)C(=O)c2cc(NC(=O)Nc3ccc(C(F)(F)F)cc3)ccc2O[C@@H]1CN(C)Cc1ccc2c(c1)OCO2`, the cytotoxicity call was “inactive”.

As to `C[C@@H]1CCCCO[C@H](CN(C)Cc2ccc(C(F)(F)F)cc2)[C@@H](C)CN([C@H](C)CO)C(=O)c2cc(NC(=O)Nc3ccc(C(F)(F)F)cc3)ccc2O1`, the cytotoxicity call was “inactive”. With `C[C@@H]1CN([C@H](C)CO)C(=O)c2cccc(NC(=O)c3ccc(-c4nccs4)cc3)c2O[C@H]1CN(C)Cc1ccc(Cl)c(Cl)c1`, the cytotoxicity call is “inactive”. In the case of `C[C@@H]1CCCCO[C@@H](CN(C)Cc2ccc(Cl)c(Cl)c2)[C@@H](C)CN([C@@H](C)CO)C(=O)c2cc(NS(=O)(=O)c3ccc(Cl)cc3)ccc2O1`, the cytotoxicity call is “active”. `COc1ccc(NC(=O)N(C)C[C@H]2Oc3c(NC(=O)c4cnccn4)cccc3C(=O)N([C@@H](C)CO)C[C@H]2C)cc1`: the cytotoxicity call was “inactive”. Regarding `COc1ccc2c3c(n(c2c1)C)[C@H](CO)N(C[C@]13CCN(CC1)C(=O)c1ccccc1F)C(=O)Nc1ccccc1F`, the cytotoxicity call was “inactive”. As to `COc1ccc(NC(=O)Nc2ccc3c(c2)C(=O)N([C@@H](C)CO)C[C@@H](C)[C@H](CN(C)Cc2ccc(Cl)c(Cl)c2)OCCCC[C@@H](C)O3)cc1`, the cytotoxicity call was “inactive”. On to `C[C@@H]1CCCCO[C@H](CN(C)C(=O)Nc2ccc(C(F)(F)F)cc2)[C@H](C)CN([C@H](C)CO)C(=O)c2cc(NS(=O)(=O)c3ccc(Cl)cc3)ccc2O1`, for which the cytotoxicity call is “inactive”. Take `CN[C@@H]1[C@@H](C)O[C@@H](O[C@H]2[C@H](C)O[C@@H](O[C@@H]3/C(C)=C/C[C@@H]4C[C@@H](C[C@]5(C=C[C@H](C)[C@@H](C(C)C)O5)O4)OC(=O)[C@@H]4C=C(C)[C@@H](O)[C@H]5OC/C(=C\C=C\[C@@H]3C)[C@]54O)C[C@@H]2OC)C[C@H]1OC`: the cytotoxicity call was “active”. `C[C@H](CO)N1C[C@H](C)[C@H](CN(C)Cc2ccc(Cl)c(Cl)c2)Oc2ccc(NS(=O)(=O)c3cccs3)cc2CC1=O`: the cytotoxicity call was “inactive”. With `C=CCC[C@H](Cc1ccc(F)cc1)C(=O)O[C@@H](CNC(=O)[C@@H](CC=C)CC(=O)N[C@H](CO)Cc1ccccc1)c1ccccc1`, the cytotoxicity call was “active”.

On to `C=CC[C@@H](CC(=O)N[C@H](CO)Cc1ccccc1)C(=O)NCCOC(=O)[C@H](CC=C)CC(=O)OC(C)(C)C`, for which the cytotoxicity call was “inactive”. With `C[C@@H]1CCCCO[C@H](CN(C)C(=O)Nc2ccc3c(c2)OCO3)[C@H](C)CN([C@H](C)CO)C(=O)c2cc(NC(=O)c3ccccc3)ccc2O1`, the cytotoxicity call was “inactive”. The result for `CS(=O)(=O)N1CCc2c(-c3cnc(N)nc3)nc(N3CCOCC3)nc21` reads “active”. As for `C[C@@H]1CN([C@@H](C)CO)C(=O)c2cccc(NS(C)(=O)=O)c2O[C@@H]1CN(C)S(C)(=O)=O`, the cytotoxicity call was “inactive”. Consider `Cc1noc(C)c1NC(=O)N(C)C[C@@H]1OCCCC[C@@H](C)Oc2ccc(NC(=O)NC3CCCCC3)cc2C(=O)N([C@@H](C)CO)C[C@H]1C`, for which the cytotoxicity call was “inactive”.

Turning to `C[C@H](CO)N1C[C@H](C)[C@@H](CN(C)CC2CCOCC2)Oc2cc(C#Cc3ccccc3F)ccc2S1(=O)=O`, the cytotoxicity call was “inactive”. For `CC(C)NC(=O)Nc1ccc2c(c1)CC(=O)N([C@H](C)CO)C[C@H](C)[C@H](CN(C)S(=O)(=O)c1cn(C)cn1)O2`, the cytotoxicity call is “inactive”. Take `C[C@@H]1CN([C@H](C)CO)C(=O)c2ccccc2-c2ccccc2CO[C@@H]1CN(C)Cc1ccc(Cl)c(Cl)c1`: the cytotoxicity call is “inactive”. Consider `C[C@@H]1CCCCO[C@H](CN(C)C(=O)c2ccccc2)[C@H](C)CN([C@@H](C)CO)C(=O)c2cc(NC(=O)Cc3ccccc3)ccc2O1`, for which the cytotoxicity call was “inactive”. Regarding `CO[C@H]1/C=C/C[C@H](C)[C@@H](C)S(=O)(=O)NC(=O)c2ccc3c(c2)N(C[C@@H]2CC[C@H]21)C[C@@]1(CCCc2cc(Cl)ccc21)CO3`, the cytotoxicity call is “active”. For the compound `CC(C)NC(=O)Nc1cccc2c1O[C@@H](CN(C)C(=O)NC1CCCCC1)[C@@H](C)CN([C@@H](C)CO)C2=O`, the cytotoxicity call is “inactive”.

Regarding `CC(=O)N1CCc2nc(N)sc2C1`, the cytotoxicity call was “inactive”. As for `Cc1ccc(S(=O)(=O)N(C)C[C@@H]2Oc3c(NC(=O)c4cnccn4)cccc3C(=O)N([C@H](C)CO)C[C@@H]2C)cc1`, the cytotoxicity call is “inactive”. Regarding `C[C@@H]1CN([C@@H](C)CO)C(=O)c2cc(NC(=O)Nc3ccc(C(F)(F)F)cc3)ccc2O[C@@H]1CN(C)C(=O)Nc1ccc(C(F)(F)F)cc1`, the cytotoxicity call is “inactive”. As for `CC(C)NC(=O)N(C)C[C@H]1Oc2cc(C#Cc3cccc(F)c3)ccc2S(=O)(=O)N([C@@H](C)CO)C[C@@H]1C`, the cytotoxicity call was “inactive”. The result for `C[C@@H]1CN([C@@H](C)CO)C(=O)c2cc(NC(=O)Nc3cccc4ccccc34)ccc2O[C@@H]1CN(C)C(=O)Nc1ccc(F)cc1` reads “inactive”; that for `C[C@@H]1CN([C@H](C)CO)C(=O)c2cc(NC(=O)c3ccncc3)ccc2O[C@H]1CN(C)Cc1ccc(Oc2ccccc2)cc1`, “inactive”. The result for `C[C@H](CO)N1C[C@H](C)[C@@H](CN(C)C(=O)Nc2cccc3ccccc23)Oc2ccc(NC(=O)Cc3cn(C)c4ccccc34)cc2C1=O` reads “inactive”. Take `COC1=C(OC)C(=O)C(C/C=C(\C)CC/C=C(\C)CC/C=C(\C)CC/C=C(/C)CC/C=C(\C)CC/C=C(\C)CC/C=C(\C)CC/C=C(\C)CC/C=C(\C)CCC=C(C)C)=C(C)C1=O`: the cytotoxicity call was “inactive”. `C[C@H](CO)N1C[C@H](C)[C@@H](CN(C)Cc2ccc(Oc3ccccc3)cc2)Oc2ccc(NC(=O)Nc3ccc(C(F)(F)F)cc3)cc2CC1=O`: the cytotoxicity call is “active”. In the case of `Cc1ccc(S(=O)(=O)Nc2cccc3c2O[C@@H](CN(C)Cc2ccc(Oc4ccccc4)cc2)[C@@H](C)CN([C@@H](C)CO)C3=O)cc1`, the cytotoxicity call was “inactive”. In the case of `C[C@@H]1CN([C@H](C)CO)C(=O)c2cc(NC(=O)Nc3ccccc3)ccc2O[C@@H](C)CCCCO[C@H]1CN(C)Cc1ccc(Cl)c(Cl)c1`, the cytotoxicity call is “active”. As to `CC[C@H](C)[C@@H]([C@@H](CC(=O)N1CCC[C@H]1[C@H](OC)[C@@H](C)C(=O)N[C@@H](Cc1ccccc1)c1nccs1)OC)N(C)C(=O)[C@@H](NC(=O)[C@H](C(C)C)N(C)C)C(C)C`, the cytotoxicity call is “active”. The result for `NC(=O)C1N=CN([C@@H]2O[C@H](CO)[C@@H](O)[C@H]2O)C1=O` (some centres undefined) reads “inactive”.

Consider `C[C@@H]1CN([C@H](C)CO)C(=O)c2cccc(NC(=O)NC3CCCCC3)c2O[C@H]1CN(C)Cc1ccc(C(F)(F)F)cc1`, for which the cytotoxicity call is “inactive”.

On to `O=C1OC2(c3ccc(O)cc3Oc3cc(O)ccc32)c2ccccc21`, for which the cytotoxicity call is “inactive”.

For the compound `CC(=O)n1cc([C@@H]2C=C(C(=O)N3CCN(Cc4ccccc4)CC3)O[C@H](OCc3ccc(CO)cc3)C2)c2ccccc21`, the cytotoxicity call is “inactive”. As for `CC[C@H](C)[C@H]1O[C@]2(C=C[C@@H]1C)C[C@@H]1C[C@@H](C/C=C(\C)[C@@H](O[C@H]3C[C@H](OC)[C@@H](O[C@H]4C[C@H](OC)[C@@H](NC(C)=O)[C@H](C)O4)[C@H](C)O3)[C@@H](C)/C=C/C=C3\CO[C@@H]4[C@H](O)C(C)=C[C@@H](C(=O)O1)[C@]34O)O2`, the cytotoxicity call is “active”. Consider `C[C@H]1CN([C@@H](C)CO)C(=O)c2cc(NC(=O)CCCN(C)C)ccc2O[C@H]1CN(C)Cc1ccc2c(c1)OCO2`, for which the cytotoxicity call is “inactive”. As for `C[C@H]1CN([C@@H](C)CO)C(=O)c2cc(-c3cccc(C#N)c3)cnc2O[C@@H]1CN(C)C(=O)c1cnccn1`, the cytotoxicity call was “inactive”. As to `C[C@H]1CN([C@@H](C)CO)C(=O)Cc2cc(NC(=O)Nc3cccc4ccccc34)ccc2O[C@H]1CN(C)C(=O)Nc1cccc2ccccc12`, the cytotoxicity call is “inactive”. For `Nc1nonc1/C(=N/O)N1CCCCC1`, the cytotoxicity call is “inactive”. The result for `C[C@H]1CN([C@@H](C)CO)S(=O)(=O)c2ccc(C#CC3(O)CCCC3)cc2O[C@@H]1CN(C)C(=O)Nc1cccc(F)c1` reads “active”; that for `C=CCN1C(=O)[C@@]2(O[C@@H](CCO)[C@H]([Si](C)(C)F)[C@H]2C)c2cc(N3C(=O)c4cccc5cccc3c45)ccc21`, “inactive”.

The values are drawn from the antibiotic and cytotoxicity screens of Wong et al. (2023).
